These results are taken from PubChem BioAssay (Tox21).

Structures are written as SMILES. “And” between values parts separate entries of the source, which are not always exact repeats. Equal values may be shown once. Inconclusive results are not listed. Entries that show only a call come without a potency. Where a structure was tested more than once in an assay, its records may differ in their call. The source made the active and inactive calls. The call rests on the fitted dose curve; in most records, active means well fitted cell-killing curve with a large enough effect in the repeat runs; inconclusive means weak or mixed curves; inactive means no such curve, though single readings can be large or run the other way.
Potency means the concentration at half of the fitted maximal effect.

The assay is described as follows: qHTS assay for identifying genotoxic compounds that show differential cytotoxicity against isogenic chicken DT40 cell lines with known DNA damage response pathways - Rad54/Ku70 mutant cell line (AID 743015). Further: nearly all actives have a fitted effect of over 60% in size. As to conditions: DT40 Rad54/Ku70 mutant viability, CellTiter-Glo, 40 h; series mostly up to 66.8 µM. From the text: National Center for Advancing Translational Sciences [NCATS]
NIH Chemical Genomics Center [NCGC]
U.S. Environmental Protection Agency [EPA]
National Institutes of Environmental Health Sciences [NIEHS]
National Toxicology Program [NTP]
U.S. Food and Drug Administration [FDA]
DNA repair pathways play a critical role in cellular homeostasis by repairing DNA damage induced by endogenous processes and xenobiotics. Isogenic chicken DT40 cell lines deficient in different DNA repair pathways can be used to identify genotoxic compounds and aid in characterizing the nature of the DNA damage induced. Two DNA repair-deficient cell lines with disrupted genes, Rad54/Ku70 or Rev3, were used to screen the Tox21 10K compound library. Possible genotoxicity was based on the presence of a significant increase in cytotoxicity in one or more of the DNA repair-deficient cell lines compared to that observed in the parental DNA repair-proficient cell line. CellTiter Glo viability assay (Promega, Madison, WI) was used to measure cell viability in these cells after compound treatment. This assay includes the data from the Rad54/Ku70 mutant cell line.
Tox21 Assay Protocol Summary:
300 DT40 mutant cells in 5 uL/well were dispensed into white, solid-bottom 1536-well plates using a Multidrop Combi (ThermoFisher Scientific, Waltham, MA) dispenser. After the assay plates were incubated at 37 C/5% CO2 for approximately 0.5 hour, 23 nL of compounds dissolved in DMSO, positive controls or DMSO only was transferred into the assay plate by a pintool work station (Kalypsys, San Diego, CA). The assay plates were incubated at 37 C/5% CO2 for 40 hours. After 5 uL per well of CellTiter-Glo reagent was added into each well of the assay plates, the plates were incubated for 30 min at room temperature and the luminescence intensity of the plates was measured using a ViewLux (PerkinElmer, Shelton, CT) plate reader.
For orientation: In qHTS, concentration-response curves come from the screen itself.
`Clc1nc(Cl)nc(Cl)n1`: the Potency entry was “inactive and 13.7 µM (active)”. To `C1=Cc2cccc3cccc1c23` belongs “inactive”; to `CCCCN(CC)c1c([N+](=O)[O-])cc(C(F)(F)F)cc1[N+](=O)[O-]`, “inactive”. As to `COP(=S)(OC)Oc1cc(Cl)c(Cl)cc1Cl`, the Potency result is “inactive”. To `CCN(CC)C(=O)/C(Cl)=C(\C)OP(=O)(OC)OC` belongs “inactive”; to `O=P(Oc1ccccc1)(Oc1ccccc1)Oc1ccccc1`, 38.4 µM (active) and 27.3 µM (active).

In the case of `O=C(O)CC[N+](=O)[O-]`, the Potency result is “inactive”. To `Brc1ccc(Oc2cc(Br)c(Br)cc2Br)c(Br)c1` belongs “inactive”; to `ClC1C(Cl)C(Cl)C(Cl)C(Cl)C1Cl` (stereo not given), “inactive and 48.6 µM (active) and 17.2 µM (active)”. With `CC(C)Oc1cc(-n2nc(C(C)(C)C)oc2=O)c(Cl)cc1Cl`, the Potency is 60.3 µM (active) and 4.86 µM (active).

As for `Nn1cnnc1`, the Potency entry was “inactive”.

As to `COc1ccc(C(CN(C)C)C2(O)CCCCC2)cc1` (stereo not given), the Potency result was “inactive”. As to `CCN(CC)C(=O)SCc1ccc(Cl)cc1`, the Potency was 24.3 µM (active). The result for `COc1ccc(C=O)cc1` reads “inactive”. The result for `Oc1ccc(-c2ccccc2)cc1` reads “inactive”; that for `Cc1ccc(N)c(N)c1`, 48.7 µM (active) and 21.7 µM (active). To `O=C(O)C(F)(F)C(F)(F)C(F)(F)C(F)(F)C(F)(F)C(F)(F)C(F)(F)F` belongs “inactive”. As for `Cc1cc(Cl)ccc1OCCCC(=O)O`, the Potency entry is “inactive”. To `CC(C)NC(C)C` belongs “inactive”.

For `O=Cc1ccco1`, the Potency entry is “inactive”. For the compound `Nc1ccc(-c2ccccc2)cc1`, the Potency entry is “inactive and 30.6 µM (active)”.

As for `CCCCCCCCCCCOC(=O)c1ccccc1C(=O)OCCCCCCCCCCC`, the Potency entry was “inactive”. In the case of `CCOc1cc(Oc2ccc(C(F)(F)F)cc2Cl)ccc1[N+](=O)[O-]`, the Potency was 54.5 µM (active). `CCc1cccc(CC)c1N(COC)C(=O)CCl`: the Potency is 29.6 µM (active) and 10.9 µM (active).

As for `Cc1c(COC(=O)[C@@H]2[C@H](/C=C(\Cl)C(F)(F)F)C2(C)C)cccc1-c1ccccc1`, the Potency entry was “inactive”.

With `CCC(=O)O[C@H]1CC[C@H]2[C@@H]3CCC4=CC(=O)CC[C@]4(C)[C@H]3CC[C@]12C`, the Potency was 12.7 µM (active) and 21.7 µM (active). For `CC(C)(C)c1ccccc1O`, the Potency entry is “inactive”. The result for `O=[N+]([O-])c1cccc2ccccc12` reads “inactive”; that for `CC(C)c1ccc(CO)cc1`, “inactive”. The result for `CCCCCCCCC(=O)NCc1ccc(O)c(OC)c1` reads “inactive”; that for `CCCCN(CCCC)N=O`, “inactive”; that for `CN(C)c1ccc(C(=O)c2ccc(N(C)C)cc2)cc1`, 1.35 µM (active) and 1.37 µM (active). `N#CC(Br)Br`: the Potency entry was “inactive”. In the case of `Oc1cc(Cl)ccc1Oc1ccc(Cl)cc1Cl`, the Potency was 26.6 µM (active) and 10.3 µM (active). Regarding `CCC(C)c1cc([N+](=O)[O-])cc([N+](=O)[O-])c1O` (stereo not given), the Potency entry is “inactive and 27.3 µM (active)”. In the case of `CCC(CC)Nc1c([N+](=O)[O-])cc(C)c(C)c1[N+](=O)[O-]`, the Potency entry was “inactive and 54.4 µM (active)”. As to `C=CCN(CC=C)C(=O)C(Cl)Cl`, the Potency entry is “inactive”. To `C=CCc1ccc(OC)cc1` belongs “inactive”.

On to `CCOP(=S)(OCC)O/N=C(\C#N)c1ccccc1`, for which the Potency entry was “inactive”. The result for `Cc1ccc2c(c1N)C(=O)c1ccccc1C2=O` reads 24.1 µM (active) and 30.6 µM (active).
